Source: PubChem (several laboratories)
ROMK mod = ROMK potassium channel modulators, primary screen, cell-based, thallium flux, MLSMR library; Tet-inducible ROMK, thallium flux fluorescence; actives lie on both sides; B-score at 10 µM; actives 2% (n = 130,000); AID 1918, 2009;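 active means signal ratio slope over the read window, or its plate-corrected B-score, at least 3 SD from the plate mean, either direction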;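 further: B-score of the F/F0 ratio slope over 7 to 12 s after thallium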
Target sequence (P48048 whole entry, looked up): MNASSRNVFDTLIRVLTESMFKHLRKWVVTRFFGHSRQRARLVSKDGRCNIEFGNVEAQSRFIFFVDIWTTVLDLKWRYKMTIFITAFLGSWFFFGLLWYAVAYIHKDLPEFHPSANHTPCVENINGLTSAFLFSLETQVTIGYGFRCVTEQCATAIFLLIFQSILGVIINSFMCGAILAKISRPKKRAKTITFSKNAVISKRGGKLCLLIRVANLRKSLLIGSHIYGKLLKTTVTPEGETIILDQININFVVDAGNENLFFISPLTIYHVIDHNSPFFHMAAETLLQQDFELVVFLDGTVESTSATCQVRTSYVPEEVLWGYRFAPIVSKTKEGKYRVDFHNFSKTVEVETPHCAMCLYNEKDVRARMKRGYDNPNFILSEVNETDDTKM
KCC2 mod = KCC2 cotransporter modulators, thallium flux, primary screen, cell-based, HEK293 KCC2, FluoZin-2 fluorescence, MLSMR; AID 1456, 2008; B-score of Tl+ flux slope (higher = more flux/activation; lower = inhibition) at 10 µM; Solute carrier family 12 member 5 (Homo sapiens), Q9H2X9; KCC2 cells, thallium flux FluoZin-2 fluorescence; actives 2.2% (n = 190,000);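 active means thallium flux slope and its plate-corrected score both differing from the plate sample mean at a set confidence after two filtering rounds, in either direction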;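 further: slope of fluorescence scaled to starting intensity during 10 to 20 s after thallium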
Lmaj promast = Leishmania major promastigote growth inhibition, primary screen; Leishmania major promastigotes, resazurin fluorescence viability; inhibition, % at 10 µM; actives 9% (n = 200,000); AID 1063, 2008; in the data active means inhibition above about 50%;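 further: promastigotes grown with compound for 44 hours at 28 °C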
WT yeast gro inh = growth inhibition of WT strain, primary screen, mitochondrial fusion inhibitor project, WT and mutant strains, chemical genetic; inhibition, % at 10 µM; actives 2.1% (n = 190,000); AID 1362, 2008; mitochondrial fusion phenotypic screen; in the data active means inhibition above about 58%; tested in S. cerevisiae
INS promoter inh = inhibitors of insulin promoter-driven GFP, primary screen, imaging, TRM-6 cells (human fetal islet line), eGFP reporter, cell count; reporter expression induced with tamoxifen; inhibition, % at 2 µM; actives 0.9% (n = 130,000); AID 1273, 2008;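 active means inhibition above the mean plus 3 SD, with well images judged a real hit on visual review, cut at about 60% in these data, passing the limit was not always enough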
Insulin prom up = insulin promoter activators in MIN6 cells, imaging, high-content screening, mouse beta cells. MIN6 insulin promoter-GFP reporter; hits give high values. actives 0.3% (n = 190,000). z-score at 5 µM;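 active means z-score above 3 at 5 µM with at least 500 cells counted in the well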
An asterisk follows results filed as active; ? = inconclusive; . = no result given. Rows were chosen to be rich in hits. Some 12% of all compounds tested hit in one or more screens of this group.

SMILES | ROMK mod | KCC2 mod | Lmaj promast | WT yeast gro inh | INS promoter inh | Insulin prom up
CC1(CC(=O)N/N=C/c2cc(Br)c(O)cc2O)OCCO1 | . | -0.26 | 91* | 16 | . | 0.72
CCOC(=O)C1(Cc2cccc(Cl)c2)CCCN(C2CCN(C(C)=O)CC2)C1 (stereo not drawn) | 0.42 | -0.47 | 83* | 5 | . | 0.4
CCOc1cc(/C=C2/COc3ccccc3C2=O)ccc1OCC(=O)N(C)C | -1.9 | -1.6 | 100* | . | . | -0.62
COc1ccc(-c2cnnc(N/N=C/c3c(C)nn(-c4ccccc4)c3Cl)n2)cc1 | 0.78 | -0.52 | 1 | -9 | . | .
CN(C)CCNCc1ccc(OC2CCCC2)cc1 | . | . | 50* | -20 | -17 | 1.4
CC(C)(C)n1nnnc1C(c1ccc(F)cc1)N(Cc1ccc(F)cc1)Cc1ccco1 (stereo not drawn) | . | 0.1 | 18 | 59* | -13 | -0.22
CCCC[n+]1c(-c2ccc(Cl)cc2Cl)csc1Nc1ccccc1 | . | 0.068 | 23 | 68* | . | -0.42
O=C1CCCC(O)=C1C=Nc1cccc(C(F)(F)F)c1 | 0.0018 | -0.38 | -5 | -11 | -55 | 0.23
N#Cc1c(N)n(-c2ccccc2)c(=O)c2cc([N+](=O)[O-])ccc12 | 0.45 | 0.23 | 5 | -2 | -6 | 0.21
CC(C)c1nc(-c2ccccc2)c(-c2ccccc2)[nH]1 | -0.19 | -0.41 | 49 | -2 | 87* | -0.31
CCCCCCn1c(-c2ccco2)nc2oc3cc(OC)ccc3c(=O)c2c1=O | 0.63 | -0.74 | 52* | -11 | . | 0.37
CCn1c(CSCc2ccc(Cl)cc2)nnc1SCC(=O)Nc1cccc(C(=O)O)c1 | 0.36 | 0.43 | -7 | 2 | . | 0.17
O=C(O)C1CC(=O)N(c2ccc(Br)cc2)C1 (stereo not drawn) | . | . | -2 | 3 | -18 | 0.79
Cc1cc(NC(=S)N(Cc2ccc(Cl)cc2)Cc2ccc(C(=O)O)cc2)ccc1Cl | 0.08 | -0.62 | -5 | 71* | . | -1.3
CCOC(=O)C(=O)N1c2ccccc2C(N(C(=O)C(=O)OCC)c2ccccc2)CC1C (stereo not drawn) | -0.15 | 0.047 | . | . | . | -0.08
O=C(/C=C/c1ccc(Br)o1)OCc1ccccc1 | -0.14 | 0.78 | -2 | 12 | -41 | 0.22
COc1ccc(-c2nc3ccccc3c(=O)n2-c2c(C)n(C)n(-c3ccccc3)c2=O)cc1 | . | 0.82 | . | . | . | -0.1
CCN1C(=O)/C(=C\c2ccncc2)SC1=S | . | -0.83 | . | . | . | 0.15
O=S(=O)(Nc1cccc(Cl)c1)c1ccc2oc(=S)[nH]c2c1 | 0.29 | 0.17 | -6 | -22 | . | -0.39
Nc1nnc(SCC(=O)NN2C(=O)NC3(CCCCC3)C2=O)s1 | 0.37 | -0.0077 | 60* | 2 | -19 | 0.81
CCn1cc(C(=O)OCC(=O)Nc2ccc(C(C)C)cc2)c(=O)c2ccc(C)nc21 | -0.35 | -0.56 | -9 | 33 | -17 | -0.18
O=S1(=O)C=C(N2CCCCC2)c2ccccc21 | . | 0.037 | -4 | 7 | -45 | 0.68
O=C(CCN1CCN(c2ccccc2F)CC1)c1ccc(Br)cc1 | . | . | 83* | -10 | . | 0.44
O=C(NN1C(=O)C2C(C1=O)C1C=CC2C12CC2)c1ccccc1 (stereo not drawn) | 0.43 | 0.68 | -9 | 4 | . | -0.15
Nc1c(Cl)ncnc1N/N=C/c1ccccn1 | -0.4 | 0.95 | 100* | 57 | 56 | ?
SMILES | ROMK mod | KCC2 mod | Lmaj promast | WT yeast gro inh | INS promoter inh | Insulin prom up
N#C/C(=C\c1cccc([N+](=O)[O-])c1)C(=O)Nc1cccnc1 | -1.5 | -0.92 | 5 | 3 | . | .
COc1ccc2cc3cc(C(=O)Nc4ccc5c(c4)OCCO5)oc3nc2c1 | -0.28 | . | 100* | -11 | 7 | -0.55
CC(=O)Oc1ccc2c(=O)c(Oc3ccccc3)c(C)oc2c1OC(C)=O | 2.2 | 1.1 | -2 | 0 | 17 | 0.76
Cc1ccc(CN(C(=O)c2cc(=O)c3cc(Cl)c(C)cc3o2)C2CCS(=O)(=O)C2)cc1 (stereo not drawn) | . | 0.65 | 8 | 7 | -35 | -1.6
CC1Cc2ccccc2N1CC(=O)NC(=O)NC(C)(C)C (stereo not drawn) | -0.61 | -0.19 | 2 | 6 | . | -0.15
O=C(Nc1ncccc1Cl)c1ccccc1F | 0.35 | -0.36 | 72* | -24 | -3 | -0.06
O=C(Cc1cccc2ccccc12)N/N=C/c1ccc(F)cc1 | 0.2 | -1.2 | -1 | -1 | . | 0.85
O=C(N/N=C/c1ccc(Br)cc1)c1ccccc1-n1cccc1 | . | 0.38 | 65* | -4 | -6 | 0.28
Cc1cc(C)nc(N2CCC(C(=O)NCc3cccc(C(F)(F)F)c3)CC2)n1 | . | 0.12 | 0 | 1 | 60 | 0.28
Cc1cccc2cc(CN(Cc3cccs3)C(=S)NCC3CCCO3)c(=O)[nH]c12 (stereo not drawn) | . | 0.041 | 42 | 20 | -24 | 0.47
CCCC(=O)NNC(=O)CC(=O)Nc1ccccc1C(=O)O | 0.19 | -0.87 | . | . | . | -0.16
Cc1cc(C(=O)CSc2n[nH]c(-c3ccccc3F)n2)c(C)n1Cc1cccs1 | -1.2 | -1.5 | 83* | -12 | -43 | -0.54
O=S(=O)([N-]c1nc2ccccc2nc1-[n+]1ccccc1)c1ccc(Cl)cc1 | . | -0.22 | -2 | -10 | 0 | 0.08
Cc1ccc(C)c(NCCC#N)c1 | . | -0.48 | 53* | -1 | 28 | 0.43
C=CCN=C1SC(C)C(=O)N1S(=O)(=O)c1ccccc1 (stereo not drawn) | . | . | -4 | -4 | 45 | 0.76
CN(C)c1ccc(C(=O)/C=C/c2ccccc2)cc1 | 0.2 | 0.025 | -2 | 3 | -14 | -0.16
Brc1ccccc1/C=N/Nc1ccc2ccccc2n1 | . | -0.51 | 41 | 69* | . | 0.39
CC(=O)Nc1ccc(-c2csc(Nc3ccccn3)n2)cc1 | -1.2 | -1.3 | . | . | . | -0.01
COc1ccc(Oc2ccc(/C=C/C(=O)c3ccc(O)cc3)cc2[N+](=O)[O-])cc1 | -0.52 | 1.1 | 100* | 28 | 38 | -0.23
CC(C)(C)c1ccc(OC(=O)c2ccc3snnc3c2)cc1 | 0.14 | 0.014 | 1 | -5 | . | .
CCOc1ccc(NC(=O)c2ccncc2)cc1 | 0.15 | -0.0054 | -2 | -3 | 6 | 0.07
Cc1cccc(CSCCNC(=S)Nc2ccccc2)c1 | -1.4 | -0.035 | 8 | 71* | 50 | 0.28
C=CCNc1nc2c(c(=O)n(C)c(=O)n2C)n1CC(=C)C | . | 0.027 | . | -4 | . | 0.1
